The whole screen tested about 3,200 compounds, of which about 300 (9.4%) showed activity. The list comes from a sample in which actives are over-represented; it also holds similar structures and randomly drawn compounds.
Tested on: A673/TR/shEF
Assay: cell viability (LOESS-normalised, relative to median of negative controls) (log2 ratio); higher = more viable cells (less compound effect), active = hit call of the paper (over 3 MAD below the median)
Conditions: treatment time: 72 h
Summary of the method: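 A673/TR/shEF Ewing sarcoma cells (1,500 per well, 384-well plates) were grown with or without doxycycline to induce EWS-FLI1 shRNA knockdown, starting 24 h before compounds. Library compounds at two or more concentrations, with DMSO controls, were added for three days. Cell viability was read by CellTiter-Glo luminescence on an Envision reader, then LOESS-corrected per plate, divided by the median of negative controls and log2-transformed. Hits were wells at least three median absolute deviations from the median of all screened wells.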

[1] = 0.25 µM, library screen: screen2, EWS-FLI1 expression: high (no doxycycline)
[2] = 0.25 µM, library screen: screen2, EWS-FLI1 expression: low (doxycycline-induced shRNA knockdown)
[3] = 2.5 µM, library screen: screen2, EWS-FLI1 expression: high (no doxycycline)
[4] = 2.5 µM, library screen: screen2, EWS-FLI1 expression: low (doxycycline-induced shRNA knockdown)
[5] = 0.25 µM, library screen: screen1, EWS-FLI1 expression: high (no doxycycline)
[6] = 0.25 µM, library screen: screen1, EWS-FLI1 expression: low (doxycycline-induced shRNA knockdown)
[7] = 2.5 µM, library screen: screen1, EWS-FLI1 expression: high (no doxycycline)
[8] = 2.5 µM, library screen: screen1, EWS-FLI1 expression: low (doxycycline-induced shRNA knockdown)

Measured: cell viability (log2)

CC(O)C(C)OC(=O)[C@@H]1C[C@@H]2c3cccc4c3c(cn4C(C)C)C[C@H]2N(C)C1 (some centres undefined)
inactive: [1] 0.174 | [2] 0.171 | [3] 0.12 | [4] 0.112

NCCc1cccc(O)c1
inactive: [5] 0.0584 | [6] 0.0834 | [7] 0.0622 | [8] 0.0348

CN1CC[C@@]2(C)c3cc(O)ccc3N(C)C12 (some centres undefined)
inactive: [1] 0.117 | [2] 0.0622 | [3] 0.072 | [4] 0.0674

CNNC
inactive: 0.025 µM, library screen: screen2, EWS-FLI1 expression: high (no doxycycline) 0.186 | 0.025 µM, library screen: screen2, EWS-FLI1 expression: low (doxycycline-induced shRNA knockdown) 0.0401 | [5] 0.136 | [6] 0.152 | [1] 0.206 | [2] 0.035 | [7] 0.115 | [8] 0.131 | [3] 0.112 | [4] 0.0817 | 25 µM, library screen: screen2, EWS-FLI1 expression: high (no doxycycline) 0.239 | 25 µM, library screen: screen2, EWS-FLI1 expression: low (doxycycline-induced shRNA knockdown) 0.143

Nc1ncnc2c1ncn2[C@@H]1O[C@H](COP(=O)(O)CP(=O)(O)OP(=O)([O-])[O-])[C@H](O)C1O.[Li+].[Li+] (some centres undefined)
inactive: [1] 0.132 | [2] 0.0925 | [3] 0.106 | [4] 0.143

N[C@@H](Cn1ccc(=O)[nH]c1=O)C(=O)O
inactive: [1] 0.256 | [2] -0.00427 | [3] 0.176 | [4] 0.041

CNC(=O)O/N=C/C(C)(C)SC
inactive: [5] 0.0387 | [6] 0.0491 | [7] 0.106 | [8] 0.0724

C[C@@H]1OC(=O)[C@H]2C[C@H]3CCCC[C@@H]3[C@@H](/C=C/[C@@H]3CCC[C@@H](C)N3C)[C@@H]12
inactive: [1] 0.0803 | [2] 0.0731 | [3] 0.143 | [4] 0.0419

c1cncc(C2CCCCN2)c1 (centres undefined)
inactive: [5] 0.0408 | [6] -0.0074 | [7] 0.145 | [8] 0.0957

CC(=O)Oc1c2c(c(CC=C(C)C)c3c1C(=O)C1=C[C@@H]4CC5C(C)(C)OC(C/C=C(\C)C(=O)O)(C4=O)[C@@]15O3)OC(C)(CCC=C(C)C)C=C2 (some centres undefined)
inactive: [5] 0.0664 | [6] 0.0597 | [7] -0.0173 | [8] 0.269

CC(C)=CCC[C@]1(C)C=Cc2c(O)c3c(c(CC=C(C)C)c2O1)O[C@]12C(=C[C@@H]4C[C@H]1C(C)(C)O[C@@]2(C/C=C(/C)C(=O)O)C4=O)C3=O
inactive: [5] -0.0514 | [6] 0.129 | [8] -0.0142
active: [7] -1.16

CC(C)=CCCC1(C)C=Cc2c(O)c3c(c(CC=C(C)C)c2O1)OC12C(CC4CC1C(C)(C)OC2(C/C=C(/C)C(=O)O)C4O)C3=O (centres undefined)
inactive: [5] 0.0661 | [6] 0.00238 | [7] 0.127 | [8] 0.0888

COC(=O)/C(C)=C\CC12OC(C)(C)C3CC(C=C4C(=O)c5c(OC)c6c(c(CC=C(C)C)c5OC431)OC(C)(CCC=C(C)C)C=C6)C2=O (centres undefined)
active: [7] -4.2 | [8] -3.74
inactive: [5] 0.0497 | [6] 0.135

CC(C)=CCCC1(C)C=Cc2c(O)c3c(c(CC=C(C)C)c2O1)OC12C(=CC4CC1C(C)(C)OC2(CC=C(C)C(=O)O)C4O)C3=O (centres undefined)
active: [7] -0.137
inactive: [5] 0.1 | [6] 0.0956
0.307: [8]

COc1cccc(CN2CCN(Cc3ccccc3OC)CC2)c1
inactive: [5] 0.108 | [6] 0.0202 | [7] 0.149 | [8] -0.0141

COc1cc2c(cc1-c1cc3cc4ccoc4cc3oc1=O)OCO2
inactive: [5] 0.0215 | [6] -0.011 | [7] 0.0285 | [8] 0.107

CN1[C@H]2CC(OC(=O)C(CO)c3ccccc3)C[C@H]1[C@H]1O[C@H]12 (some centres undefined)
inactive: 0.103 µM, library screen: screen3, EWS-FLI1 expression: high (no doxycycline) 0.0178 | 0.103 µM, library screen: screen3, EWS-FLI1 expression: low (doxycycline-induced shRNA knockdown) 0.0286 | [5] 0.0614 | [6] 0.0379 | [1] 0.0402 | [2] 0.0538 | 0.308 µM, library screen: screen3, EWS-FLI1 expression: high (no doxycycline) 0.0468 | 0.308 µM, library screen: screen3, EWS-FLI1 expression: low (doxycycline-induced shRNA knockdown) 0.0486 | 0.926 µM, library screen: screen3, EWS-FLI1 expression: high (no doxycycline) 0.057 | 0.926 µM, library screen: screen3, EWS-FLI1 expression: low (doxycycline-induced shRNA knockdown) 0.0457 | [7] 0.101 | [8] 0.113 | [3] 0.0967 | [4] 0.105 | 2.8 µM, library screen: screen3, EWS-FLI1 expression: high (no doxycycline) 0.00477 | 2.8 µM, library screen: screen3, EWS-FLI1 expression: low (doxycycline-induced shRNA knockdown) 0.0597 | 8.3 µM, library screen: screen3, EWS-FLI1 expression: high (no doxycycline) 0.0173 | 8.3 µM, library screen: screen3, EWS-FLI1 expression: low (doxycycline-induced shRNA knockdown) 0.0298 | 25 µM, library screen: screen3, EWS-FLI1 expression: high (no doxycycline) -0.0119 | 25 µM, library screen: screen3, EWS-FLI1 expression: low (doxycycline-induced shRNA knockdown) 0.114

CCNc1nc(Cl)nc(NCC)n1
inactive: [5] 0.0934 | [6] -0.0122 | [7] 0.0949 | [8] 0.0079

c1ccc2c(c1)sc1ccccc12
inactive: [5] 0.0739 | [6] 0.0613 | [7] 0.158 | [8] 0.198

CCOP(=S)(OCC)SCSP(=S)(OCC)OCC
inactive: [5] 0.0176 | [6] 0.0157 | [7] 0.0447 | [8] 0.0694

From the supplement of paper PMC6089552
